Reference: the OligoGym collection

biological target: WNT16; assay: pooled miR-30 sensor sort-seq; sequence = guide strand; conditions: shRNA

| Sequence | sensor-assay potency score (higher = more potent) |
| --- | --- |
| AAATCTAGGAACTTTCTGCTGA | 0.396 |
| TTCTTTGTCACTAAACATCTGT | -0.0723 |
| TTTACATTAAAATACATCCTTA | -0.353 |

biological target: WNT4; assay: as above; conditions: shRNA

| Sequence | sensor-assay potency score (higher = more potent) |
| --- | --- |
| TGCACTGTCCTGTCACAGCCGC | -1.01 |
| AAGGAGTCGAGTGTGGAGCAGT | -0.667 |
| TTGAACTGTGCGTTGCGTGGCA | 0.0724 |
| TACACCAGGTCCTCATCTGTGT | -0.668 |
| TTGTCAGAGCATCCTGACCACT | -1.18 |
| TTGCGTGGCACCAGTGCCCTGG | -0.464 |
| TTTCTCGCACGTCTCCTCCTCT | -0.548 |
| TTGGACGTCTTGTTGCATGTGC | 0.653 |
| ATGACTTCCAGGTTCCGCTTGC | -0.442 |
| TCGAGTGTGGAGCAGTTCCAGC | -1.25 |
| TGGAATTTGCAGCTGCAGCGTT | -0.943 |
| TTGCACATCTGCACCTGCCTCT | 0.262 |

biological target: WRAP73; assay: as above; conditions: shRNA

| Sequence | sensor-assay potency score (higher = more potent) |
| --- | --- |
| TTGTGCACAAGGACCAGACGGT | 0.172 |
| TACGTGGACAACAACCGGCCAT | -0.35 |
| TTGCTCTGTCGGTAACAGGTTT | -1.05 |
| TACATATTTACAAAAATGCTTT | -1.06 |
| TTGGGAATGTTGTCGTTCCTTG | -0.237 |
| TTGCTGAGGAGGGCCATCGAGT | -1.36 |
| TAACAGGTTTCAGTGTCTGTAA | -0.596 |
| TTCGGGTTTGCTCTGTCGGTAA | -0.662 |
| TTATACACCACTATCTTGGGAT | 0.881 |
| TAATCTTTGCAGTCGCGCCGTT | -0.556 |
| TTTCGGGTTTGCTCTGTCGGTA | -0.96 |
| TATTTACTCTCTGAGCTCGGGA | -0.387 |

biological target: WRB; assay: as above; conditions: shRNA

| Sequence | sensor-assay potency score (higher = more potent) |
| --- | --- |
| TTAAATACAAAACACAAGTTGA | -0.499 |
| TCACATTTCGTACAGATCGAGG | -1.13 |
| TTACAGACTAAAATCCAACAGG | -0.429 |
| TACTATACAACTCTTGCTCAAC | -0.82 |
| TTGGCTAATTGAGCTGTCCGAG | -0.552 |
| TTATCTTGGCTAATTGAGCTGT | -0.0399 |
| TAATACTATACAACTCTTGCTC | 0.423 |
| TTGAGCTTATCCGTCATCTTGT | 0.602 |
| TAGTGTTGTTCTTTTAACCATA | -0.891 |
| TTGCATCCAAACACGAAGCTGA | 0.58 |
| ATATCTGGCAAACTCGTCCATC | -0.952 |
| TCGTCCATCATGTTGACTGTGG | -0.317 |
